Test results taken from PubChem BioAssay (Tox21).
Records with an inconclusive call do not appear. Where a call stands in place of a potency, no number is given. Activity calls are given as the source filed them. Calls follow the shape of the full dose curve.

Biological target: Beta-2 adrenergic receptor (Homo sapiens) (UniProt P07550)
Assay: Adrenergic beta2 receptor (ADRB2) small molecule agonists, cell-based qHTS assay (AID 1963593);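 also: CHO cells stably overexpressing human ADRB2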
Settings: CHO-ADRB2 cells, cAMP HTRF, 30 min; series mostly up to 92.4 µM
Procedure, shortened: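 CHO cells stably over-expressing ADRB2 were plated overnight at 37C, then dosed with compounds plus a stimulation mix containing 100uM IBMX and 25uM Ro-20-1724 for 0.5hr at room temperature. cAMP was measured by HTRF competition, 1hr.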

Chain of Beta-2 adrenergic receptor (Homo sapiens) (P07550 whole entry, looked up): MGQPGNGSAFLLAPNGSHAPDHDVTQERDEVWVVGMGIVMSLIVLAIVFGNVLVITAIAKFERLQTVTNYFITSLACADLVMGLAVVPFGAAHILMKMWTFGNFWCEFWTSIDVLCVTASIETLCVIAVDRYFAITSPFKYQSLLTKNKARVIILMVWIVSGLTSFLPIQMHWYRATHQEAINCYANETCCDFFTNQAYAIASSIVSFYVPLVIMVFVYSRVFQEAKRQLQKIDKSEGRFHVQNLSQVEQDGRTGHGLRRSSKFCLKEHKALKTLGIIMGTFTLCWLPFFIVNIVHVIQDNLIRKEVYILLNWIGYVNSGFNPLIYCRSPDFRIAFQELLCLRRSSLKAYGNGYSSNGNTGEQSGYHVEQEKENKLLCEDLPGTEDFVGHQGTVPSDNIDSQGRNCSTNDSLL

Row | Structure (SMILES) | Potency
1 | S=C(NC1CCCCC1)NC1CCCCC1 | inactive
2 | COc1ccc(N)c(C)c1 | inactive
3 | CCCCCCCCCCCC(=O)N(C)CC(=O)O | inactive
4 | CC(=O)OC1CC(C)OC(C)O1 (centres undefined) | inactive
5 | CC(C)CC(C)O (centres undefined) | inactive
6 | COCc1ccc(COC)cc1 | inactive
7 | CCCCC(CC)COC(C)=O (centres undefined) | inactive
8 | O=C1CCCCC1 | inactive
9 | CCC(C)c1ccccc1O (centres undefined) | inactive
10 | Cc1cccc(C)c1[N+](=O)[O-] | inactive
11 | N#Cc1ccc(C2CCCc3cncn32)cc1 (centres undefined) | inactive
12 | CC(=O)OC/C=C(\C)CC/C=C(\C)CCC=C(C)C | inactive
13 | O=C1CCC(=O)O1 | inactive
14 | CS(=O)(=O)c1ccc(Cl)cc1 | inactive
15 | Cc1cccnc1 | inactive
16 | CS(=O)(=O)O | inactive
17 | CNCCS(=O)(=O)O | inactive
18 | CN1Cc2c(N)cccc2C(c2ccccc2)C1 (centres undefined) | inactive
19 | CCOC(=O)c1c(C)n(C)c2ccc(O)cc12 | inactive
20 | C=CC(=O)NCOCCCC | inactive
21 | O=[N+]([O-])c1ccc2nc[nH]c2c1 | inactive
22 | CCCCCCCO | inactive
23 | CCCCCCCCCCCCCCCCCCOCC(O)CO (centres undefined) | inactive

Biological target: D(2) dopamine receptor (Homo sapiens) (UniProt P14416)
Assay: Dopamine D2 receptor (DRD2) small molecule agonists, cell-based qHTS assay (AID 1963594); also: nearly all actives have a fitted effect of over 35% in size
Settings: HEK293-DRD2 cAMP HTRF, agonist mode, 30 min; series mostly up to 92.4 µM
Procedure, shortened: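 HEK293 cells stably expressing DRD2 were cultured 24 h at 37 C, then given Ro20-1724 (0.1 mM final) and compounds for 10 min at room temperature. NKH477 (200nM) was then added for 30 min. cAMP was read by HTRF.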

Chain of D(2) dopamine receptor (Homo sapiens) (P14416 whole entry, looked up): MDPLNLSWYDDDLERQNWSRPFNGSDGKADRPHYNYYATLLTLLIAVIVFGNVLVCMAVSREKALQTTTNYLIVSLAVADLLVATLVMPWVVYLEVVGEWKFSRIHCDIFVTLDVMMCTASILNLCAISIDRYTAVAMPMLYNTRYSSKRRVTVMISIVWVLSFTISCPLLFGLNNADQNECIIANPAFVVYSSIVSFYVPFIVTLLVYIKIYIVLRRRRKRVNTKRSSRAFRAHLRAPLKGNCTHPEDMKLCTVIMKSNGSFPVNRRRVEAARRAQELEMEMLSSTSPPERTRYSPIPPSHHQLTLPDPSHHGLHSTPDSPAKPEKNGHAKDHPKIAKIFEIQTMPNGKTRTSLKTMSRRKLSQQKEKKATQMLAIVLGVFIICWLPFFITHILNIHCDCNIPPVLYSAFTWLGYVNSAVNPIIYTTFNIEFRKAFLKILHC

Row | Structure (SMILES) | Potency | activation
24 | S=C(NC1CCCCC1)NC1CCCCC1 | inactive | 
25 | O=c1cc(-c2ccccc2)oc2ccccc12 | inactive | 
26 | CC(C)(N=C=O)c1cccc(C(C)(C)N=C=O)c1 | inactive | 
27 | Nc1cccc(N)n1 | inactive | 
28 | O=S(=O)(Oc1ccc(Cl)cc1Cl)c1ccccc1 | inactive | 
29 | C[N+](C)(C)CC(O)CCl (centres undefined) | inactive | 
30 | Cn1sccc1=O | inactive | 
31 | NCCNCCNCCNCCN | inactive | 
32 | COc1ccc(N)c(C)c1 | inactive | 
33 | O=C(O)c1ccc(C(=O)O)c(C(=O)O)c1 | inactive | 
34 | CCCCCCCCCCCC(=O)N(C)CC(=O)O | inactive | 
35 | CCC(C)NC(N)=O (centres undefined) | inactive | 
36 | CC(=O)OC1CC(C)OC(C)O1 (centres undefined) | inactive | 
37 | COCc1ccc(COC)cc1 | inactive | 
38 | CCCCNc1ccccc1 | inactive | 
39 | CCCCC(CC)COC(C)=O (centres undefined) | inactive | 
40 | O=C1CCCCC1 | inactive | 
41 | CCC(C)c1ccccc1O (centres undefined) | inactive | 

Row | Structure (SMILES) | Potency | activation
42 | Cc1cccc(C)c1[N+](=O)[O-] | inactive | 
43 | N#Cc1ccc(C2CCCc3cncn32)cc1 (centres undefined) | inactive | 
44 | CC(=O)OC/C=C(\C)CC/C=C(\C)CCC=C(C)C | inactive | 
45 | CS(=O)(=O)c1ccc(Cl)cc1 | inactive | 
46 | Cc1cccnc1 | inactive | 
47 | CS(=O)(=O)O | inactive | 
48 | CNCCS(=O)(=O)O | inactive | 
49 | NC(=Nc1ccccc1)Nc1ccccc1 | inactive | 
50 | O=C(O)c1ccccc1C(c1ccc(O)cc1)c1ccc(O)cc1 | inactive | 
51 | CN1Cc2c(N)cccc2C(c2ccccc2)C1 (centres undefined) | inactive | 
52 | C[n+]1ccn(CCO)c1 | inactive | 
53 | CCOC(=O)c1c(C)n(C)c2ccc(O)cc12 | inactive | 
54 | CC1=CC[C@@H]2C[C@H]1C2(C)C |  | -0.279% [at 19 µM] (inactive)
55 | c1ccc2c(c1)-c1cccc3c1c-2cc1ccccc13 | inactive | 
56 | C=CC(=O)NCOCCCC | inactive | 
57 | O=[N+]([O-])c1ccc2nc[nH]c2c1 | inactive | 
58 | CCCCCCCO | inactive | 
59 | CCCCCCCCCCCCCCCCCCOCC(O)CO (centres undefined) | inactive | 
